Laboratory results taken from PubChem BioAssay (NCI).
Compounds without any hit were thinned out: in the full panel of roughly 83,000, 20% have a hit.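 The test compound was applied at a single concentration to cells in 96-well plates for 48 hours, and percent growth was recorded.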 A number with no mark means an inactive call. Activity calls are given as the source filed them. How the source made its calls: active means growth percent below 10; inactive means the rest.

Experiments:
Assay in all cases: NCI-60 one-dose screen, 48 h (100 = growth as untreated, 0 = no growth, -100 = all killed)
Details in all cases: 10 µM unless noted
T-47D breast = tested on: T-47D breast
BT-549 breast = tested on: BT-549 breast
MDA-MB-435 melanoma = tested on: MDA-MB-435 melanoma
SW-620 colon = tested on: SW-620 colon
MCF7 breast = tested on: MCF7 breast
HCT-116 colon = tested on: HCT-116 colon
HCC-2998 colon = tested on: HCC-2998 colon
KM12 colon = tested on: KM12 colon

| Structure (SMILES) | growth (T-47D breast) | growth (BT-549 breast) | growth (MDA-MB-435 melanoma) | growth (SW-620 colon) | growth (MCF7 breast) | growth (HCT-116 colon) | growth (HCC-2998 colon) | growth (KM12 colon) |
| --- | --- | --- | --- | --- | --- | --- | --- | --- |
| OC(c1cc(-c2ccccc2)nc2ccc(Cl)cc12)C1CCCCN1 (stereo unspecified) | 19.9% | 91.5% | 42.6% | 21.2% | -41% (active) | 33.4% | -87.7% (active) | 6.52% (active) |
| COCCOc1ccc(-c2nc3ccc(-c4nc5ccc(N6CCN(C)CC6)cc5[nH]4)cc3[nH]2)cc1 | 2.28% (active) | -30.5% (active) | -43.6% (active) | 4.55% (active) | 17.7% | -57.6% (active) | -52.7% (active) | 46.2% |
| CCN(CC)C12CCCCC1(C)C(C#N)(C#N)C(C#N)=C(N)O2 (stereo unspecified) | 98.8% | 103% | 96.8% | 109% | 105% | 100% | 96.3% | 106% |
| CC[C@H](Nc1ncnc(N)c1C(N)=O)c1nc2cccc(NCc3ccc(C(=O)NO)cc3)c2c(=O)n1-c1ccccc1 | 42.1% | 88.6% | 81.8% | 66.8% | 82.8% | 67% | 86.1% | 89.6% |
| CCCCNc1ccc2c3c1cccc3c(=O)n1c3ccccc3nc21 | 35.7% | 98.2% | 111% | 86.4% | 10.3% | 86.7% | 74% | 77.7% |
| Nc1cc2nc3ccccc3sc-2cc1=O | 71.1% | 63.1% | -68.2% (active) | 84.7% | 44.3% | 72.7% | 100% | 80.8% |
| O=[N+]([O-])c1cccc(-c2nc3sccn3c2-c2ccnc(NCCCNS(=O)(=O)c3ccc(F)cc3)n2)c1 | -12.1% (active) | -12.1% (active) | 1.66% (active) | 18.3% | -8.37% (active) | 4.43% (active) | 58.3% | 0.995% (active) |
| CCOC(=O)c1cnc2ccc(OC)cc2c1Nc1cccc(S(=O)(=O)NC)c1 | 98% | 80.1% | 103% | 113% | 80.9% | 96.7% | 101% | 96.1% |
| N=S(=O)(NC(=O)c1ccc(Cl)cc1Cl)c1ccc(Br)s1 (stereo unspecified) | 103% | 99.5% | 96.2% | 80.9% | 91.5% | 80.6% | 102% | 88.5% |
| COc1ccc(-c2cc(-c3cccnc3)nc3sc4c(=O)n(-c5ccc(C)cc5)nnc4c23)cc1OC | 99.3% | 103% | 99.3% | 94.4% | 99.7% | 95% | 109% | 103% |
| O=C1OC2C(I)C3CC2C1C3c1ccccc1 (stereo unspecified) | 95.2% | 152% | 131% | 96.1% | 109% | 96.8% | 105% | 108% |
| C/C=C/C(N)=O | 115% | 99.7% | 96.4% | 96.8% | 92.1% | 98.4% | 109% | 103% |
| CC(C)[C@H]1COC(=O)N1[C@@H]1C(=O)N([C@@H](CCC(=O)N2CCN(C3CCCC3)CC2)C(=O)N[C@@H]2CCCc3ccccc32)[C@@H]1/C=C/c1cccc(Br)c1 | 39.9% | 27.6% | 30.2% | 45.2% | 23% | 14.3% | 30.8% | 35.6% |
| Cc1cc(Cl)ccc1Nc1nc(C(F)(F)F)ccc1C(=O)N/N=C/c1ccc(F)cc1 | 28.4% | 3.74% (active) | 31.9% | 12.7% | -15.2% (active) | 8.67% (active) | 12.4% | 7.78% (active) |
| O=C(CO[N+](=O)[O-])Nc1ccc(C(=O)/C=C/c2ccc(Cl)cc2)cc1 | 55.5% | 18.9% | -2.76% (active) | -61.8% (active) | 1.64% (active) | -49.2% (active) | -61.3% (active) | -60.6% (active) |
| Cc1cc2cc3cc(C)c(N(C)C)cc3nc2cc1N(C)C | 7.76% (active) | -11.6% (active) | 29.1% | 17.7% | 13.5% | 13.7% | 23.7% | 3.92% (active) |

| Structure (SMILES) | growth (T-47D breast) | growth (BT-549 breast) | growth (MDA-MB-435 melanoma) | growth (SW-620 colon) | growth (MCF7 breast) | growth (HCT-116 colon) | growth (HCC-2998 colon) | growth (KM12 colon) |
| --- | --- | --- | --- | --- | --- | --- | --- | --- |
| COc1cc(C2C(C(=O)c3cccs3)=C(O)C(=O)N2CCN2CCOCC2)cc(OC)c1OC (stereo unspecified) | 104% | 107% | 99.5% | 97.2% | 95.1% | 101% | 101% | 98.3% |
| Cc1cc(Nc2nc(N3CCNCC3)nc3ccccc23)n[nH]1 | 93% | 88.6% | 73% | 103% | 87% | 80% | 92.4% | 26.7% |
| COc1c(Cl)cc(Cl)cc1Cl | 104% | 120% | 115% | 91.8% | 111% | 109% | 118% | 109% |
| CNC(=S)N/N=C/CSC/C=N/NC(=S)NC | 33.2% | 96.8% | 81.7% | 64.5% | 3.33% (active) | 63.3% | 97.6% | 75.9% |
| CC1=N/C(=C\c2cccc(Br)c2)C(=O)O1 | 97.3% | 109% | 107% | 104% | 102% | 103% | 111% | 106% |
| Cc1nc2nc(N)nc(N)c2nc1C | 91.2% | 89.4% | 99.5% | 100% | 97.9% | 94.3% | 99% | 102% |
| CC/C(Cc1ccccc1)=C(/c1ccc(O)cc1)c1ccc(OCCN2CCCC2)cc1 | -25.2% (active) | 44.7% | -100% (active) | -78.4% (active) | -67.7% (active) | -87.1% (active) | -90.9% (active) | -75.4% (active) |
| Cc1ccc2c(c1)O/C(=C\c1cccc(OCC(=O)c3ccccc3)c1)C2=O | 87.6% | 104% | 96.5% | 102% | 74.8% | 84.4% | 130% | 85.3% |
| Nc1cc2ccncc2c2ccccc12 | 82.3% | 70.5% | 59.8% | 62.7% | 51.5% | 38.3% | 83% | 68.6% |
| Cc1ccc(/C=C2\Oc3cc(OCC(=O)c4ccc(Cl)cc4)ccc3C2=O)cc1 | 97.9% | 110% | 104% | 97.1% | 119% | 89.5% | 92.6% | 104% |
| COC1C/C(=N\O)C2OC(c3ccccc3)OCC2O1 (stereo unspecified) | 103% | 105% | 102% | 105% | 102% | 97.9% | 110% | 121% |
| COc1ccc(CN2C(=O)/C(=C\c3cc(OC)c(OC)c(OC)c3)c3cc(OC)ccc32)cc1 | -0.59% (active) | 27.1% | -0.0336% (active) | -64.1% (active) | 7.67% (active) | -79.6% (active) | 74.1% | -86% (active) |
| COc1cccc2c1C(=O)c1c(O)c3c(c(O)c1C2=O)C[C@@](O)(/C(C)=N/NC(=O)c1ccc(Cl)cc1)C[C@@H]3OC1CC(N)C(O)C(C)O1 (stereo partly specified) | -11.6% (active) | -45.3% (active) | -87.3% (active) | -36.6% (active) | -13.8% (active) | 7.54% (active) | -45% (active) | -26.2% (active) |
| Cc1nn(-c2ccccc2)c2nc(C)n(-c3ccc(Br)cc3)c(=O)c12 | 23.4% | 50.7% | -5.13% (active) | 22.6% | 13.4% | 15.7% | 32.6% | 43.1% |
| Cn1c2ccccc2c2c3[nH]c(=O)[nH]c(=O)c3c3c4ccccc4n(C)c3c21 | 42.5% | 39.7% | 36.5% | 33.1% | 32.9% | 17.6% | 73.9% | 24.2% |
| COc1ccc(/C=C2\N=C3Sc4cc(Cl)ccc4C(=O)N3C2=O)cc1 | 92% | 114% | 102% | 97.1% | 94.7% | 104% | 118% | 104% |
